Experimental data: article PMC13494018; call rule not given here

B1: d3r1_design_ppi_648_dldesign_0_cycle0_af2pred (protein)
chain: GEEAAKKSKEAEKALEEAKKILKEGGKEGEEKAKKLVEEKVKELKKWGKETGTGGEALAKILKEEFEKAKKEK
B2: d3r1_design_ppi_418_dldesign_0_cycle0_af2pred (protein)
chain: SEAEAVKATLKGAKETVKELKKEAEKNPEKAEEYAKEAEKIAKAAEKLAEKSSEEAKKEAKEVKEEAKEAKKLAKKIIEEKKAKE
B3: d3r1_design_ppi_541_dldesign_0_cycle1_af2pred (protein)
chain: MEEEKKKIEEEIEEVKEALKEAEKLFAKDPVAGAKYAENLAIALKKRGLSEEAINLAKEAAEKLKAEAEKVKAA
B4: d3r1_design_ppi_589_dldesign_0_cycle1_af2pred (protein)
chain: MEEDAKKAQEVADLLAKTAATGPAYADEAIAKTAEVLGPYFAEKLKKAIAAGPEEVKKMYDIVKQHAENIKAA
B5: d8r1_design_ppi_568_dldesign_0_cycle1_af2pred (protein)
chain: AARHLALAIRGVLKADDAGDAEAAAKAKALLAKAAAALAAGDEAAAKAYATQAAAVADPAYAPVAEAVAAAAAA
B6: d3r1_design_ppi_369_dldesign_0_cycle1_af2pred (protein)
chain: AVPAELREILSKQALAKMEELEKEAKEKADTPEGLEVMEEAAEWFREAAKGLRAAGDEETAKKMEEKAKELEELAKEKKEK
B7: d8r1_design_ppi_92_dldesign_0_cycle1_af2pred (protein)
chain: ERERERAAIRALLATVDAEYAKAAKEGPEAADAGIERVAAAAAAAGALGPDTASAGRFAVGVYRTLAEKVKAAWAA
B8: d3r1_design_ppi_687_dldesign_0_cycle0_af2pred (protein)
chain: MKKEEEEKKKKEKLKKKVEEKKEELKELKKAKEELEKAIEKLKPLAEKDPRIKANAEAAKKAAEEELKKKEEELEKLKKELE
B9: d3r1_design_ppi_578_dldesign_0_cycle1_af2pred (protein)
chain: MEELEEAKKRAEELKKEVEENKEKFKEASKEAQELADNSLKAIKAAFKYIEEKEEVENAKRAVEVAEENYKKAKELAEKLLKEK
B10: d3r1_design_ppi_677_dldesign_0_cycle1_af2pred (protein)
chain: MEEKKKKIDEKLILAGELAKKNGLLGEIVAKKAIEEGRKAGITEFSEEAVEALKIAFAAGAAARAALAAALA
B11: d3r1_design_ppi_53_dldesign_0_cycle1_af2pred (protein)
chain: ASEADRAQVRAEGMAEALKLRAEAAAPLLSPEAVAEIKALAEKMAADPENRDAYYAAAVALLDAALAAAKA
B12: d3r1_design_ppi_595_dldesign_0_cycle1_af2pred (protein)
chain: DLFKKGIEEAEKAYKKYPKLGLAVAQLVLAKYFLEAAKKSTPEEAKNYLEAAKLALEKSKELLKEVEAKLKAE
B13: d3r1_design_ppi_230_dldesign_0_cycle1_af2pred (protein)
chain: TLAESALKALKVIGKAAVEVAKELGEEVYKKVKKEVEKLLKEVESASPEERAKLAAEAAKKMQKKLEELEKLLKEKKKK
B14: d3r1_design_ppi_175_dldesign_0_cycle1_af2pred (protein)
chain: GSAATLAATAAKLAVKSAKKEMEEAKKNPETGPERLEKYAEILEKAAKDAKATGTAEAKEAAKEAEKEAKKAKEEAKKLK
B15: d3r1_design_ppi_121_dldesign_0_cycle1_af2pred (protein)
chain: MKALEEAKKAAEKVKKLAKEAKELGDEETAKGLKEMEEEIKKLYKKAKEDPSKAEEYAEIAKKIAEIAKKHYEESKKKLEKEKE
B16: d3r1_design_ppi_135_dldesign_0_cycle1_af2pred (protein)
chain: GSLEEYEKLLAENSKLAVEKATKAAKEEVKKKGTEEAAKEATKRLEALAKALKSSGFKGTKEEAEKAKEAAKKLEKEAKKIAK
B17: d3r1_design_ppi_168_dldesign_0_cycle1_af2pred (protein)
chain: ANKEEAKKAATEGQDAMAELRALKKEGGDPEEIKKAGDKAIESYEKAGELDPSIKERADKMIEAAKKLTEEGIKASKEK
B18: d3r1_design_ppi_576_dldesign_0_cycle1_af2pred (protein)
chain: GEEEEKAKETIKKMEELAKKGAENPEKGKEYVAEAMRIGRETAKELSEEVGEKVLKKAEEIASEAMKKVLENKKKLA
B19: d3r1_design_ppi_25_dldesign_0_cycle1_af2pred (protein)
chain: SMAAKSAELRAESRRESILAAARQFAAENPAQGPRALAKAEELVAKAKEFAAATKDPAEAAAFAAQQAEEFRAYLAALEAEAA
B20: d3r1_design_ppi_418_dldesign_0_cycle1_af2pred (protein)
chain: DKNEAIKNTLKGAEKAVKELKKEAIKDPEKAEEYAKRAEEIAKAAKELAKQGTEEAKEEAKKVEKEAKEAKKEAKKVVEEKKKKE
B21: d3r1_design_ppi_123_dldesign_0_cycle0_af2pred (protein)
chain: SENDKITLEQAKKLLEKEAKRAAEVAEKIDKEKAKKIKKYAEEALKKGKLTELAKAVKKVSEELEKYEKKLKEEEEKA
B22: d3r1_design_ppi_130_dldesign_0_cycle0_af2pred (protein)
chain: SASEKANNELAAKLAVESAKKYLEEAEKLEKEDKEKAKKLLKEIAEKAEAGVKAFADSPEAPELKKLAEEAKAKIEEI
B23: d3r1_design_ppi_237_dldesign_0_cycle0_af2pred (protein)
chain: TPLEQLGKLVKEAKKAAKEAKELIKKGKAKEAAKLAREAAKKQIEKAKKIGEEYPEAKASAEAAAAYIEALAKEVEKEAKAAEA
B24: d3r1_design_ppi_36_dldesign_0_cycle1_af2pred (protein)
chain: EEERLKEAEETYKKLLEELYKESLKEIEEAAKKGPEAAKKALEKAKAEFDEYEKGLLPEYAKEVKEKLEKEAEKLIKKAK
B25: d8r1_design_ppi_860_dldesign_0_cycle0_af2pred (protein)
chain: DEAYELAAEALARASELRAAAAAARAARGAAGVAEAAALDAEAVRVLEEAAKKLKALGSGLGKNLEAAARRLAERAAAATAAARA
B26: d3r1_design_ppi_123_dldesign_0_cycle1_af2pred (protein)
chain: DPAVETTKANGKALLTKVAKEAAEVAAKIDPAKAKEITDYAAKALKAGDVTEIAKAVKKVSEELEKYKKELEKKEKEA
B27: d3r1_design_ppi_121_dldesign_0_cycle0_af2pred (protein)
chain: DEALKTAEKAAKEVEELAKEAKEAGDEETAKGLEEMLEKIKELLEKAKKDPSKAKEYAKTAEAIAKVAKKNYEESLKKLKEEKE
B28: d3r1_design_ppi_404_dldesign_0_cycle1_af2pred (protein)
chain: NKVEVAQKAYDKAKEAKEKMIKEAKENPEAKPKIPEIEALMKKAQEEAVGKAVELLDKGATPEEALKAAEKIIKEAEKKAKEIIE
B29: d8r1_design_ppi_1354_dldesign_0_cycle1_af2pred (protein)
chain: SRAAAAKAFGKAAVEQLKKLAKAAGAEEARKLAKQLQADFAAFAAAVPEVAAEFKAAAEAAKKAAEEVAKEQEAKAAAAAAA
B30: d3r1_design_ppi_608_dldesign_0_cycle1_af2pred (protein)
chain: ATEEAKKYAEKAKELAKKAEEAAKKEGVEAGEEYLEKAKEEVLKAYKYAAESGDEEAKKAAEEALEAVEKAEKEIEKIKKEKE
B31: d3r1_design_ppi_578_dldesign_0_cycle0_af2pred (protein)
chain: MEELEEARKRADELEKEVKKLEPLFKEASKEAAELAENAKKAIEAAKKFIEDKSQIELAQRAVDQAEKNLKLAKELMEKILKEK
B32: d8r1_design_ppi_1117_dldesign_0_cycle1_af2pred (protein)
chain: AAAEAQARALAAELLAEAFDDPELAARALALPPHHAAALAAGQIVAKKSDEEAAAAVARANQVHALAAAAAAAA
B33: d3r1_design_ppi_340_dldesign_0_cycle1_af2pred (protein)
chain: EKEKVRKEAEKAIKKAKAAAKAAKAGKDLKAAEKAVKEAAKAAKAAVEAGDPELAEKVAKAAQEASTALNAALSKRLAA
B34: d3r1_design_ppi_688_dldesign_0_cycle1_af2pred (protein)
chain: AVENAKKAAEQATKALKAYATEEEKEEAEKKGKEFKKLAEEAKADPSKAEEVLNKLLKEAKEYDKKLEEKEKKEKEE
B35: d3r1_design_ppi_688_dldesign_0_cycle0_af2pred (protein)
chain: MEELAEKAAKTASAALKEYATEEEKEEAEKKSKEFEKLAEEGKKNPEKAEEVLKELLEKAKEYQKKLEEKEKKEKEE
B36: d8r1_design_ppi_427_dldesign_0_cycle0_af2pred (protein)
chain: MSRIAAWVIAAISAAATDPAEADKVAARAAEEALANPEKADEALALAAETARAAGLDAATVDAAVARIRALVAAL
B37: d3r1_design_ppi_79_dldesign_0_cycle0_af2pred (protein)
chain: MTDEEIAKKLIEVAKKAKEEAEKKLKDDPEKVKKVKEIAEEAIKEAKKDPKKGPEALQKAAEEMEKLVKE
B38: d3r1_design_ppi_404_dldesign_0_cycle0_af2pred (protein)
chain: SMTEIAQKAYEKAEEARKKMLKKAEEDPEARPKLPEIEALMKEAREKAVSAVVELLTKGESEEEAMKKAEEIIEEAKKEAEKIMK

target: VTCN1, Q7Z7D3
Sequence (Q7Z7D3 whole entry): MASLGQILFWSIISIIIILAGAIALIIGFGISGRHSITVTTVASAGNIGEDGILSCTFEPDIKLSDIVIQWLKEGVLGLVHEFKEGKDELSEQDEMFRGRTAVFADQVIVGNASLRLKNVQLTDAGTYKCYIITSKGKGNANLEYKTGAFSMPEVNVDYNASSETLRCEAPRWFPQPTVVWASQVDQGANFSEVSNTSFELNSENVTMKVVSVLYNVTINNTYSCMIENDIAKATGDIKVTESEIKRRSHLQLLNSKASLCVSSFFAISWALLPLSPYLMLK

Binding in a display sort, inactive:
B1 not found
B2 not found
B3 not found
B4 not found
B6 not found
B8 not found
B9 not found
B10 not found
B11 not found
B12 not found
B13 not found
B14 not found
B15 not found
B16 not found
B17 not found
B18 not found
B19 not found
B20 not found
B21 not found
B22 not found
B23 not found
B24 not found
B26 not found
B27 not found
B28 not found
B30 not found
B31 not found
B33 not found
B34 not found
B35 not found
B37 not found
B38 not found

target: PDL1, Q9NZQ7
Sequence (Q9NZQ7 whole entry): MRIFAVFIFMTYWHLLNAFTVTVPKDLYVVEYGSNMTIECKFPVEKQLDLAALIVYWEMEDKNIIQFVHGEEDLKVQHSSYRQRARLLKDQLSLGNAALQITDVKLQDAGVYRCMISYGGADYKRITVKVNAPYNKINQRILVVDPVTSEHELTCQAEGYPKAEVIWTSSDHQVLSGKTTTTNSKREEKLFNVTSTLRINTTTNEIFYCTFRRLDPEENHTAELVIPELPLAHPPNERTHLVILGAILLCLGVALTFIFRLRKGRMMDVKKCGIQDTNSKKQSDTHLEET

Binding in a display sort, inactive:
B5 not found
B7 not found
B25 not found
B29 not found
B32 not found
B36 not found
